Hits are enriched below; roughly 4.4% of the tested compounds scored in any of these assays.
TRHR PAM: qHTS for Small Molecule Agonists and Allosteric Enhancers of Human TRH Receptor: Primary Screen for Enhancers; Thyrotropin-releasing hormone receptor (Homo sapiens), P34981; TRHR cells, fluo-8 calcium fluorescence, EC20 TRH enhancement; enhancement, % at 2 µM; hit rate 0.66% among 360,000; AID 493056, 2011; in the data active means enhancement above about 30%; further: 0% is about no effect
Target sequence (P34981 whole entry, looked up): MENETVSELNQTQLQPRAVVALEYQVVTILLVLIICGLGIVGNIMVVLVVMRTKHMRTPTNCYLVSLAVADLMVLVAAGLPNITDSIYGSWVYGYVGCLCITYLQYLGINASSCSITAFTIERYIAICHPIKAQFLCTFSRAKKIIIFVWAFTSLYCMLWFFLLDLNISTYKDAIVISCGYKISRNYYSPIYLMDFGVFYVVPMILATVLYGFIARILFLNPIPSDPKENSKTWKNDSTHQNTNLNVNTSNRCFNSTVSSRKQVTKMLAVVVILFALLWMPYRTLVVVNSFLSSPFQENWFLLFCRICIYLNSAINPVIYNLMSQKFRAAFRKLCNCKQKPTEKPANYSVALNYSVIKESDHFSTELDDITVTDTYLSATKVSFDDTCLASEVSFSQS
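Enhancer read-out: after compound pinning and an initial kinetic agonist-mode read, an EC20 of TRH (10 nM final) was injected and fluo-8 calcium signal (Ex 480/Em 530) followed at 1 s/cycle for 100 cycles in TRHR-expressing cells.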
D1 potentiator: Potentiators of Human D1 Dopamine Receptor: qHTS | D(1A) dopamine receptor (Homo sapiens), P21728 | HEK293 TREx D1 cells, calcium flux, dopamine EC20 potentiation | potentiation, % at 10 µM | hit rate 0.036% among 360,000; in the data active means potentiation above about 30%; further: 0% is about no effect
D1 agonist: Allosteric Agonists of the Human D1 Dopamine Receptor: qHTS; hit rate 1% among 360,000; activation, % at 2 µM; D(1A) dopamine receptor (Homo sapiens), P21728; HEK293 T-REx D1 cells, calcium flux, agonist mode; AID 504660, 2011; further: 0% is about no effect
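Agonism was scored from calcium flux recorded over 180 s (1 read/s) after pintool compound addition, following a 10-cycle baseline. Cells were inducible force-coupled HEK293 TREx D1, plated overnight at 30 C and loaded with no-wash calcium dye.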
D1 antagonist: Antagonist of Human D 1 Dopamine Receptor: qHTS. D(1A) dopamine receptor (Homo sapiens), P21728. HEK293 TREx D1 cells, calcium flux, dopamine EC80; active compounds read low. activity change, negative = inhibition, % at 10 µM. hit rate 3.2% among 360,000; in the data active means activity change below about -30%; further: on the % scale 0 is the no-effect control and ±100 the full control effect
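Calcium flux readout: force-coupled, inducible Hek293 Trex D1 line, cells induced overnight at 30 C with tetracycline, dye-loaded 30–90 min at RT. Antagonism scored against EC80 dopamine challenge given 180 s after compound.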
TRHR agonist: qHTS for Small Molecule Agonists and Allosteric Enhancers of Human TRH Receptor: Primary Screen for Agonists | TRHR cells, calcium flux fluo-8, FDSS agonist mode | activation, % at 2 µM | AID 493084, 2011 | Thyrotropin-releasing hormone receptor (Homo sapiens), P34981 | hit rate 0.18% among 360,000; further: 0% is about no effect
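Read-out: compound-evoked intracellular calcium rise in TRHR cells, fluo-8 dye, kinetic FDSS fluorescence at 1 s/cycle following a 10-cycle baseline. Cells cultured overnight before dye loading (30 min–1.5 h, RT).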
USP1-UAF1 inh: Inhibitors of USP1/UAF1: Primary Screen | recombinant USP1/UAF1, Ub-Rhodamine cleavage fluorescence | hit rate 0.23% among 390,000 | Potency, µM (series often up to 57.1 µM), for the others: at the top dose activity change, negative = inhibition, usual class: inhibitors | Ubiquitin carboxyl-terminal hydrolase 1 (Homo sapiens), O94782; active means well fitted inhibition curve with a large enough effect; inconclusive means small, poorly fitted or top-dose-only effect; inactive means no such curve, though single readings can be large or run the other way; further: potency means the concentration at half of the fitted maximal effect; on the % scale 0 is the no-effect control and ±100 the full control effect; nearly all actives have a fitted effect of over 60% in size
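In this screen, compounds sit with the deubiquitinase complex (1nM) for 15 min at room temperature before Ub-Rho is added at 150nM final. Fluorescence rise is then followed for 6 reads every 60 seconds.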
Starred values were filed as active, the others as inactive; ? = inconclusive; · = no result shown. Unless noted, no stated cut-off is given here; in the data, active means activation above about 30%; inactive means the rest.

SMILES	TRHR PAM	D1 potentiator	D1 agonist	D1 antagonist	TRHR agonist	USP1-UAF1 inh
COCCN1C(=O)/C(=C/c2ccc(N3CCCC3)cc2C)SC1=S	24	4	224*	-9	53*	?
N#Cc1ccc(-c2ccccc2)nc1SCCN1CCOCC1	8	-7	-2	-9	0	-7%
Cc1n[nH]c(=O)nc1NC1CCCCC1	-4	2	0	-44*	0	-18%
O=C1C2C(C(=O)N1/N=C/c1cc(Br)cc([N+](=O)[O-])c1O)C1C=CC2C12CC2 (configuration not stated)	-2	1	5	-31*	0	-13%
COc1ccc2[nH]c3c(c2c1)CCN1C(=O)N([C@@H](C)C(=O)NCc2ccc(F)cc2)C(=O)[C@]31C	-9	10	1	0	0	-25%
CCn1nc(C)cc1C(=O)N1CCCC(C(=O)c2ccc(Oc3ccccc3)cc2)C1 (configuration not stated)	9	-1	5	-35*	-1	-19%
Cc1ccc(C(=O)Nc2ccc(C(=O)N/N=C/c3ccccn3)cc2)cc1	0	-11	2	-38*	-1	-8%
COCCCNc1ccnc2c(Cl)cccc12	37*	-1	7	2	1	-3%
Cc1nc2c3ccccc3nc(NNC(=O)CCC(=O)N3CCCC(C)C3)n2n1 (configuration not stated)	2	-5	0	-33*	0	-10%
CCOC(=O)C(Cc1ccccc1)NC(=O)CCc1nnc2ccc(N3CCCC3)nn12 (configuration not stated)	-5	1	1	-3	0	-25%
COc1cc(OC)cc(C(=O)N2CCC(c3ccncc3)CC2)c1	-5	-2	-2	-5	0	1%
CC(=O)Nc1ccc(S(=O)(=O)NCC2CCC(C(=O)NCCc3ccc(C)cc3)CC2)cc1 (configuration not stated)	8	-1	-1	10	0	-24%
Cc1ccc(-n2[nH]c(C)c(/C=N/NC(=O)c3ccc([N+](=O)[O-])cc3)c2=O)c(C)c1	50*	-9	1	-14	0	·
Cc1nc(SCc2ccc(Br)cc2)[nH]c(=O)c1C	-2	-18	3	-41*	0	-7%
COc1cccc(OCc2cc(C(=O)N(C)C3CCOCC3)no2)c1	2	-10	6	-56*	1	-4%
COC(=O)c1[nH]c2ccc(C)cc2c1NC(=O)c1ccccc1[N+](=O)[O-]	-1	-2	-1	-36*	0	-2%
COc1ccccc1NC(=O)Cn1c(SCC(=O)NCc2ccccc2)nc2ccccc21	-2	0	1	1	-1	-7%
Cc1ccc(NC(=O)Cn2nc(N3CCN(c4ccccc4)CC3)ccc2=O)cc1F	-6	0	1	29	0	-10%
COc1ccc(-n2cc(C(=O)Oc3cc(C)cc(C)c3)c3ccccc3c2=O)cc1	2	-3	2	0	0	3%
CCCCn1c(NC(=O)CC)c(C#N)c2nc3ccccc3nc21	3	5	1	10	1	-20%
CCOc1ccc(-n2nc3ccc(NC(=O)COc4ccccc4C)cc3n2)cc1	11	-2	2	1	1	-4%
O=C1Cc2cc(CCN3CCN(c4nsc5ccccc45)CC3)c(Cl)cc2N1	-1	-3	-1	-84*	0	·
COc1cccc(C2=CC(=O)C[C@H](c3ccc(Cl)cc3)C2)c1OC	4	-4	12	-16	0	?
Cc1ccc(NC(=O)NC2CCN(S(=O)(=O)c3ccc(F)cc3)CC2)cc1	1	-7	3	-53*	-1	-8%
COc1ccc(OC)c(S(=O)(=O)N2CC=C(c3c(C)n(CC(=O)N4CCCC4)c4ccccc34)CC2)c1	0	-2	1	-1	0	-22%
SMILES	TRHR PAM	D1 potentiator	D1 agonist	D1 antagonist	TRHR agonist	USP1-UAF1 inh
Cc1ccc(N2CC(C(=O)Nc3nnc(SCc4ccccn4)s3)CC2=O)cc1 (configuration not stated)	1	1	4	0	0	-20%
CCc1nc2ccccc2n1CC(=O)N1CCN(Cc2ccccc2)CC1	-2	-3	1	8	0	-6%
CC(C)(c1ccccc1)c1ccc(OCCn2cnc3ccccc3c2=O)cc1	2	6	33*	5	9	?
O=C(NCc1ccc(F)cc1)C1CCCN(C(=O)Nc2ccccc2)C1 (configuration not stated)	-1	0	1	9	0	-15%
COCCCn1cc(C(=O)c2cc(Br)ccc2O)cc(C#N)c1=O	0	-4	6	-8	0	-4%
COC(=O)CNC(=O)CSc1nnc(-c2ccc(OC)cc2)n1CC(C)C	3	4	-1	-34*	1	-8%
CCC(CC)C(=O)Nc1ccncc1	2	-6	0	-46*	0	·
Cn1nc(-c2ccc(OCC(=O)Nc3ccccc3)cc2)c2ccccc2c1=O	3	0	7	-2	0	-4%
COc1cc(C2C(C(=O)OC(C)C)=C(C)N=C3SCCC(=O)N32)ccc1OCc1ccccc1 (configuration not stated)	-12	-7	12	-5	2	-23%
C[C@@]12CC(=O)NC1N(C(=O)c1cccc(C(F)(F)F)c1)C(c1ccccc1O)C2 (some centres not stated)	1	-2	0	·	0	-5%
O=C(CCc1ccccc1)NC(=S)Nc1ccccc1[N+](=O)[O-]	-3	-1	-1	-34*	0	-21%
CCc1ccc(NC(=O)CCc2c(C)n(C)c3cc(-c4ccccc4C)nn3c2=O)cc1	-4	-3	1	28	0	-13%
CCOC(=O)N1CCC(=NNC(=O)COc2ccc(OC)cc2)CC1	0	-1	1	-3	1	-10%
c1ccc(-c2cc(CSc3nc4ccccc4[nH]3)on2)cc1	-1	-4	16	-31*	0	-20%
O=C(NC1CCCc2ccccc21)c1ccc(=O)[nH]c1 (configuration not stated)	-2	-2	1	-39*	1	5%
COC(=O)COc1nsnc1N1CCOCC1	-1	-6	1	-60*	0	-18%
